Compounds with a hit are over-represented: about 5.7% of the library has one in this group of screens.
NPSR antag: neuropeptide S receptor (human) antagonism, cAMP; Q6W5P4; CHO-NPSR cells, cAMP TR-FRET, antagonist mode; Potency, µM (top dose mostly 38.3 µM), for the others: at the top dose activity change, negative = inhibition, hits mostly inhibitors; 220,000 tested, 1% active; further: nearly all actives have a fitted effect of over 50% in size
Target sequence (Q6W5P4 whole entry, looked up): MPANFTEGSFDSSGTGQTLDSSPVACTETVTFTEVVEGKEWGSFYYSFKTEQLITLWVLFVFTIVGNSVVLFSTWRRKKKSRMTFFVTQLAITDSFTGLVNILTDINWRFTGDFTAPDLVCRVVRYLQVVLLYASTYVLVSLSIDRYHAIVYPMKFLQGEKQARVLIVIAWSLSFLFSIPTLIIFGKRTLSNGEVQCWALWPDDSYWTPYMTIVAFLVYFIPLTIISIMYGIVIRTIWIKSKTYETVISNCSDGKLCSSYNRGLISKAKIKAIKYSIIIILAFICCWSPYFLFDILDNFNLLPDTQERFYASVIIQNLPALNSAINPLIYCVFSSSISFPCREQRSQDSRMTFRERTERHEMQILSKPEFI
Gal4-VP16 FLuc: inhibits Gal4-VP16 luciferase reporter, ROR gamma counter-screen. 310,000 tested, 3.5% active. Drosophila S2 Gal4-VP16 UAS-luciferase, luminescence, 20 h. Potency, µM (series often up to 53.6 µM), without a hit: at the highest dose activity, negative = inhibition, hits mostly inhibitors. AID 2546;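 further: Gal4-VP16 expression switched on by copper sulfate through the metallothionein promoter; nearly all actives have a fitted effect of over 50% in size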
B2AR arrestin: recruits beta-arrestin to the human beta2-adrenergic receptor | beta-arrestin recruitment to beta2AR, cell-based reporter | Potency, µM (doses to about 46.1 µM), without a hit: at the top dose activation, most hits filed as activators | 330,000 tested, 0.02% active;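 further: 0% = DMSO controls and full agonism = EC100 isoproterenol or metaproterenol; nearly all actives have a fitted effect of over 65% in size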
RORg inh: inhibitors of mouse ROR gamma transcriptional activity; 310,000 tested, 5.4% active; Potency, µM (series often up to 53.6 µM), for the others: at the top dose activity change, negative = inhibition, actives largely listed as inhibitors; Drosophila S2 Gal4-RORgamma UAS-luciferase reporter, 20 h; AID 2551; further: nearly all actives have a fitted effect of over 60% in size
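In this cell-based reporter format, copper sulfate (700 uM final) drives Gal4–ROR gamma fusion expression from a metallothionein promoter in Drosophila Schneider cells; compounds preincubated 1 hr, reporter read after 20 hr at ambient temperature.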
* = called active by the depositor; u = inconclusive; x = no result shown; [ ] = remark or other dose. The call rests on the fitted dose curve; in most records, active means well fitted curve in the direction sought with a large enough effect; inconclusive means small, poorly fitted or top-dose-only effect, or another doubt; inactive means no such curve, though single readings can be large; an effect the other way counts as inactive or inconclusive. Unless noted, on the % scale 0 is the no-effect control and ±100 the full control effect; potency means the concentration at half of the fitted maximal effect.

SMILES	NPSR antag	Gal4-VP16 FLuc	B2AR arrestin	RORg inh
NNC(=S)Nc1cccc(Cl)c1	15%	u	0%	7.9µM*
CCc1cc(C(=O)c2ccc(OC)cc2)c(NC(=O)CN2CCCC2)s1	u	6%	0%	2%
O=C(Nc1ncnc2c1ncn2[C@@H]1O[C@@H]2COP(=O)(O)O[C@H]2[C@H]1O)c1ccccc1	x	-4%	x	-10%
O=C1CSC(=S)N1/N=C/c1ccc(O)c(O)c1O	-2%	-13%	0%	-16%
CCOC(=O)N1CCN(S(=O)(=O)/C=C/c2ccccc2)CC1	-23%[46.1 µM]	-3%	0%	-2%
CN1CCN(c2ccc(-c3cccc(NC(=O)COc4ccccc4)c3)nn2)CC1	x	x	0%	x
O=C(CCCN1C(=O)C2CC=CCC2C1=O)Nc1cccc(F)c1 (stereo not drawn)	x	1%	-1%	15%
COc1ccc(/C(C)=N/Nc2nc3ccccc3nc2C)cc1	-58%	13µM*	1%	2.5µM*
Cc1cccc(NC(=O)Nc2cc(C)cc(C)n2)c1	-3%	-21%	0%	20%
O=C(c1ccccc1)N1N=C(C(F)(F)F)CC1(O)c1ccccc1O (stereo not drawn)	x	13µM*	2%	8.9µM*
CC(=O)OCC1O[C@@H](O[C@@H]2C[C@H]3C(C)(C)[C@H](OC(C)=O)CC[C@]3(C)[C@H]3CC[C@]45C[C@]4(CC[C@H]5[C@@H](C)C[C@@H](O)[C@H](O)C(C)(C)O)[C@@]32C)[C@H](O)[C@@H](O)[C@@H]1O (stereo partly drawn)	u	3.2µM*	-1%	0.89µM*
CCCCC(=O)N1C/C=C\C(c2ccc(OC)cc2)N(Cc2ccc(F)cc2)C(=O)[C@H]1Cc1ccccc1 (stereo partly drawn)	-56%	u	0%	u
C=C1CCC2C(C)(CO)C(O)CCC2(C)C1C/C=C1\C(=O)OCC1O (stereo not drawn)	x	-22%	x	13µM*
O=C(/C=C/Nc1ccc(Br)cn1)c1cccc(OC(F)F)c1	x	x	0%	x
N#Cc1c(-c2ccccc2)nc(SCc2ccc(Cl)cc2)[nH]c1=O	x	-11%	0%	-5%
Cc1ccc(C(=O)O/N=C(\N)c2ccccn2)cc1C	x	11µM*	-1%	8.9µM*
O=C(NNC1=C(C(=O)C(F)(F)F)CCC1)c1cccc(O)c1	-1%[46.1 µM]	3.5µM*	0%	5µM*
COc1ccccc1-c1nc(-c2ccccn2)no1	5%[46.1 µM]	7.1µM*	0%	2.5µM*
Cc1ccc(CC2CC(=O)N(c3nc4ccccc4n3C)C2=O)cc1 (stereo not drawn)	-9%[46.1 µM]	u	0%	13µM*
COc1ccc(-c2ccc(/C=C3\C(=O)N(c4ccccc4)N=C3c3ccccc3)o2)c([N+](=O)[O-])c1	3%[46.1 µM]	-8%	0%	-17%
COc1ccc(/C(C)=N/N2C(C)CCCC2C)c(OC)c1 (stereo not drawn)	x	u	0%	13µM*
CC(C)Cn1c(=S)[nH]c2ccccc2c1=O	-32%	4.5µM*	0%	1.1µM*
O=C1OC(c2ccc(F)cc2)=C/C1=C\c1ccc(O)cc1	x	u	0%	6.3µM*
CCC(=O)NC(/C=C/c1ccccc1)c1cc([N+](=O)[O-])c2cccnc2c1O (stereo not drawn)	21%	2µM*	-1%	2.2µM*
O=C(O)c1cccc([N+](=O)[O-])c1	x	-1%	x	-15%
SMILES	NPSR antag	Gal4-VP16 FLuc	B2AR arrestin	RORg inh
C/C(N=Nc1nc2ccccc2s1)=N\Nc1ccccc1O	1%	-4%	9%	8.9µM*
O=C(NC(=S)N1CCN(c2ccc(C(F)(F)F)cc2[N+](=O)[O-])CC1)c1cccs1	-16%	u	-1%	0.11µM*
CCc1[nH]c(=O)[nH]c1C(C)S(=O)(=O)c1ccc(C)cc1 (stereo not drawn)	8%	u	0%	14µM*
CCCCCCCCn1ccc(=N)cc1	-20%	7.1µM*	-1%	u
CC1=NN(C(=O)c2ccc(Cn3cc([N+](=O)[O-])cn3)cc2)C(O)(C(F)(F)F)C1 (stereo not drawn)	-4%	13µM*	0%	10µM*
O=C(CCCN1C(=O)/C(=C/c2ccccc2Cl)SC1=S)Nc1ccccn1	-19%[46.1 µM]	u	-1%	1.8µM*
O=C(NCC1CCCCC1)c1cc2ccccc2cc1O	x	u	-1%	38%
Oc1c(Br)cc(Br)cc1C=Nc1ccc2c(c1)OCO2	-47%	u	0%	18µM*
Cc1[nH]n(-c2ccccc2)c(=O)c1/C=N/NC(=O)c1cccc(F)c1	x	1.3µM*	-1%	0.56µM*
CC(C)C[C@H](NC(=O)c1nc[nH]c1C(=O)N1CCc2ccccc2C1)C(=O)OC(C)(C)C	-7%	u	-1%	11µM*
Cc1ccc(C(=O)NNC(=O)c2cccc(Br)c2)cc1	x	0%	0%	15%
CO[C@@H]1COC(=O)C/C=C\[C@@H](C)[C@H](OC)COC(=O)C/C=C\[C@H]1C	x	0%[10 µM]	x	-13%[10 µM]
Cc1cccc(C(=O)Nc2nnc(-c3cccnc3)o2)c1	-4%	1.3µM*	0%	0.71µM*
COC(=O)CCC(=O)NNC(=O)CCCOc1ccc(Cl)cc1Cl	0%[46.1 µM]	u	-5%	12%
COc1cc(/C=C2\C(=O)ON=C2c2ccccc2)cc(Cl)c1O	7.9µM*	13µM*	0%	u
O=C(CCN1C(=O)/C(=C/c2ccccc2Cl)SC1=S)Nc1cccnc1	x	u	0%	35%
CN(C)S(=O)(=O)c1cccc(NC(=S)NC23CC4CC(CC(C4)C2)C3)c1	x	u	0%	4.5µM*
COc1cccc(CCc2ccccc2OCC(CN(C)C)OC(=O)CCC(=O)O)c1 (stereo not drawn)	x	6%	x	31%
N#Cc1ccc2c(c1)C[C@]1(c3ccsc3)Oc3c(c(=O)oc4ccccc34)C2O1	x	-4%[10 µM]	0%[9.22 µM]	u
CCN(Cc1nc2ccccc2c(=O)[nH]1)Cc1cc(=O)oc2cc(OC)ccc12	-18%[46.1 µM]	16µM*	0%	14µM*
O=C(Nc1ccccn1)c1ccc([N+](=O)[O-])o1	9%	u	-1%	u
Cc1cccc(NC(=O)C2CCCC2)c1	u	-5%	-1%	39%
CN(C)CCCn1c2c(c(SCC(=O)Nc3ccc4c(c3)OCCO4)nc1=O)CCC2	x	x	-2%	x
CC(=O)c1cccc(NC(=O)c2ccc(-c3ccccc3[N+](=O)[O-])o2)c1	-3%	7.1µM*	0%	u
CCOC(=O)C1=C(C)Nc2nc(SCC)nn2C1c1ccc(OC)cc1 (stereo not drawn)	-13%[46.1 µM]	-8%	-1%	-12%
SMILES	NPSR antag	Gal4-VP16 FLuc	B2AR arrestin	RORg inh
Oc1ccc(N=Nc2cccc(C(F)(F)F)c2)cc1C=Nc1ccc(N2CCOCC2)cc1	7.9µM*	5%	0%	-44%[10 µM]
NCCC[C@@H](CC(=O)N[C@@H]1CCCC[C@H]1C(=O)N[C@H](CC(=O)N[C@@H](CCC(=O)O)CC(=O)O)Cc1ccccc1)NC(=O)C[C@H](CO)NC(=O)[C@@H]1CNCC[C@H]1N	x	5%	x	-19%
Cc1cc(Nc2cc(Cl)cc(Cl)c2)nc(N)n1	4%	-1%	0%	24%
Cc1ccccc1Cn1cccc1/C=C1/C(=N)N2C=CSC2=NC1=O	-19%[46.1 µM]	u	-1%	u
CC(=O)NCCNc1nc(-c2ccccc2C)nc2ccccc12	x	3%	x	11%
COCCOC(=O)C1=C(C)N(c2ccccc2)C(=S)NC1c1ccccc1C(F)(F)F (stereo not drawn)	-20%	u	0%	18µM*
COc1ccccc1-c1cc(C(=O)N/N=C/c2sccc2C)c2ccccc2n1	-25%[46.1 µM]	8.9µM*	0%	7.1µM*
CNC(=S)Nc1cc(Cl)ccc1Oc1ccccc1	-6%	u	-1%	14µM*
Cc1cc(C)cc(NC(=O)c2cc(S(=O)(=O)NCc3ccco3)ccc2F)c1	-27%[46.1 µM]	10µM*	0%	-18%
Cn1nnc(NC(=S)NC(=O)c2cccc3c(Cl)cccc23)n1	x	2.8µM*	0%	0.89µM*
Cc1cccc(-c2ccc3ncnc(NCc4cc(C)cs4)c3c2)c1	x	x	0%	x
